Screen size: about 360,000 compounds; about 690 (0.19%) were called active.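 Rule for the calls: active = fluorescence ratio to DMSO below 75%, the collection mean minus 3 SD; inconclusive = too few cells collected in the well; inactive = the rest.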 This excerpt belongs to a sample that is enriched for actives.
molecular target: ATP-binding cassette sub-family B member 6 (Homo sapiens) (UniProt Q9NP58); experiment: ABCB6 transporter inhibitors, primary screen, K562-ABCB6 cells, flow cytometry, MLPCN library (AID 602162); details: K562-ABCB6 porphyrin accumulation, 1 h, at 10 µM, stronger effect = lower value;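 note: signal is porphyrin accumulated inside mitochondria; 100% equals median channel fluorescence of DMSO control wells; lower ratio means ABCB6 inhibition with less porphyrin fluorescence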
Sequence (Q9NP58 whole entry, looked up): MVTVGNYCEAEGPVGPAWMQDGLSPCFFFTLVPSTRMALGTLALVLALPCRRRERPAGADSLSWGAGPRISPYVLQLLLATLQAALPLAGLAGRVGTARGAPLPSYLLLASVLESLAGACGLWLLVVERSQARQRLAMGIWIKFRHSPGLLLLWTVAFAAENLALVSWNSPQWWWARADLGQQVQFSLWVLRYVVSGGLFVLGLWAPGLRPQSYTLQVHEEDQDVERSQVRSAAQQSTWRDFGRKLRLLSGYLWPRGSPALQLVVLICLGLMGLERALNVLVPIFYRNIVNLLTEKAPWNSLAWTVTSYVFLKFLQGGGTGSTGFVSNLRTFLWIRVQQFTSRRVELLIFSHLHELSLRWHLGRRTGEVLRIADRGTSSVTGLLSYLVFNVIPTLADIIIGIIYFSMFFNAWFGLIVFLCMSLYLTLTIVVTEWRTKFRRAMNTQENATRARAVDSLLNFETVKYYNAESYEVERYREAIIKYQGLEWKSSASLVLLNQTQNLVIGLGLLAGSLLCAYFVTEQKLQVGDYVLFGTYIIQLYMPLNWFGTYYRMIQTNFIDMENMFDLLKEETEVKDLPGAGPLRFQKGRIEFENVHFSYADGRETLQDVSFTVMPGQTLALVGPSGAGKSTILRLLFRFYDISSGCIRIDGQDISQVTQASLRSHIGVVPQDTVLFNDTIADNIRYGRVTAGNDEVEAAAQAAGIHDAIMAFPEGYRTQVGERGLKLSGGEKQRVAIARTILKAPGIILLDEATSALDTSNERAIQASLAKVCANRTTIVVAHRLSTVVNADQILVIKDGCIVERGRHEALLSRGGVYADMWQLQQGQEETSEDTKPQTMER

| Structure (SMILES) | fluorescence ratio to DMSO |
| --- | --- |
| O=C(Nc1ccc(F)cc1)Nc1nnc([C@H]2C[C@H](O)[C@@H](CO)O2)s1 | 104% (inactive) |
| COc1ccccc1CNC(=O)CSc1nc(=O)n(Cc2ccncc2)c2c1CCC2 | 100% (inactive) |
| CCCOC(=O)C1=C(C)NC2=C(C(=O)C(C(=O)OC)C(C)C2)C1c1ccc(N(C)C)cc1 (stereo unspecified) | 72% (active) |
| Fc1cccc(Cc2noc(CN3CCN(c4cnccn4)CC3)n2)c1 | 95% (inactive) |
| CCOc1ccc(C(=O)COC(=O)c2ccc(-n3cnnn3)cc2)cc1 | 101% (inactive) |
| CC1(C(=O)Nc2ccc3c(c2)OCCO3)CCN1C(=O)Cc1cc(F)ccc1F (stereo unspecified) | 100% (inactive) |
| COc1ccc(CCNS(=O)(=O)c2ccc(C(=O)NCc3ccco3)cc2)cc1OC | 100% (inactive) |
| O=C(COc1ccc(-n2cnnn2)cc1)Nc1ccccc1Cl | 73% (active) |
| CCOc1cc2[nH]c(=S)n(Cc3ccc(C(=O)NCCOC)cc3)c(=O)c2cc1OCC | 98% (inactive) |
| COC(=O)c1ccc(CSc2ccc(S(=O)(=O)N3CCCCC3)cn2)cc1 | 100% (inactive) |
| CC(C(=O)Nc1ccccc1-c1ccccc1)N1CCOCC1 (stereo unspecified) | 104% (inactive) |
| COc1ccc(CC(=O)NCc2nnc(SCC(=O)Nc3ncc(C)s3)n2C)cc1 | 103% (inactive) |
| CC(=O)Nc1ccccc1C(=O)C(=O)Nc1ccc(F)cc1 | 104% (inactive) |
| CC(C)(C)C1CCC(C(=O)NCC(c2cccs2)N2CCOCC2)CC1 (stereo unspecified) | 98% (inactive) |
| CC1CCCCC1NC(=O)NC(=O)COC(=O)C1=NN(c2ccccc2)C(=O)CC1 (stereo unspecified) | 102% (inactive) |
| Cc1cccc(NC(=O)c2nc(S(=O)(=O)Cc3ccccc3)ncc2Cl)c1 | 59% (active) |
| COc1ccc(CCNC(=O)CN(c2ccccc2)S(C)(=O)=O)cc1OC | 95% (inactive) |
| CCN(CC(=O)Nc1ccc(NC(C)=O)cc1)C(=O)C1CC(=O)N(c2ccc3c(c2)OCCO3)C1 (stereo unspecified) | 91% (inactive) |
| Cc1ncn2cc(-c3ccc(Cl)cc3Cl)[nH]c(=O)c12 | 96% (inactive) |
| CC(C)(C)C(=O)c1cnc(Nc2ccccc2)s1 | 94% (inactive) |
| CCOC(=O)c1ccc(-n2c(C)nc3c(cnn3-c3ccccc3C)c2=O)cc1 | 100% (inactive) |
